Consider 24 compounds from PubChem BioAssay AID1422 (Emory University Molecular Libraries Screening Center, 2008).

Where “and” joins values, the source holds several entries; their conditions need not be identical. Equal values may be shown once. Screen size: about 260,000 compounds; about 1,300 (0.5%) were called active.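 How the source made its calls: active means percent inhibition above 40 after rounding to a whole number; inactive means the rest.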 The entries come from a sample that favours actives as a whole. More than one record can exist for a structure, and the calls need not agree.

For this assay, the target named is Prostaglandin E2 receptor EP2 subtype (Homo sapiens) (UniProt P43116). Kind of assay: human EP2 receptor antagonists, primary screen, TR-FRET cAMP, C6 glioma cells (AID 1422).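 Further: rat C6 glioma host cells with rolipram phosphodiesterase inhibitor present; the protocol text gives 20 µM as final concentration.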 The settings on record: C6 glioma cells expressing human EP2, cAMP TR-FRET; at 25 µM; stronger effect = higher value; cells stimulated with saturating PGE2.
Prostaglandin E2 receptor EP2 subtype (Homo sapiens), sequence (P43116 whole entry, looked up): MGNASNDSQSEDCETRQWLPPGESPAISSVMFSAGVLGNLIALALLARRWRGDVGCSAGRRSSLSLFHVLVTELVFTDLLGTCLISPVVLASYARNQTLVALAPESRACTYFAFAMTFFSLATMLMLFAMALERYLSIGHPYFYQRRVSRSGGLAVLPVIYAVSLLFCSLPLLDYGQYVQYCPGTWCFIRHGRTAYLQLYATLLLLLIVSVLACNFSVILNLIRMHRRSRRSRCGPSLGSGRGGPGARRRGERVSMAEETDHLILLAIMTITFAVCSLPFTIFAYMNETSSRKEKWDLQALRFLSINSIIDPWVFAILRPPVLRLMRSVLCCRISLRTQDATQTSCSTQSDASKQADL
Turning to `CN(C)c1ccc(C=C2C(=O)OC3(CCCC3)OC2=O)cc1`, the inhibition (in general, the drop in the measured response relative to a control, in per cent) is 41.7% (active) and 7.71% (inactive).

Regarding `CN(C)CCCNC(=O)C(=O)Nc1ccc2c(c1)OCO2`, the inhibition was 13.4% (inactive).

For `COc1cccc(/C=N/Nc2ncc(C(F)(F)F)cc2Cl)c1O`, the inhibition was 4.36% (inactive).

In the case of `COc1cc(OC)cc(-n2nnnc2SCC(=O)N2CCN(C)CC2)c1`, the inhibition was 10.8% (inactive).

`Cc1ccc2c(c1)C1CN(C)CCC1N2C(=S)Nc1ccc(OC(F)F)cc1` (centres undefined): the inhibition is 112% (active).

With `COC(=O)c1c(NC(=O)c2cccc(C)c2)sc(C(=O)Nc2cccc(OC)c2)c1C`, the inhibition is 7.04% (inactive).

As for `Cc1cccc(NC(=S)N(Cc2cc3ccc(C)c(C)c3[nH]c2=O)CC2CCCO2)c1` (centres undefined), the inhibition was 8.93% (inactive).

As to `CCCC(=O)C1CCN(Cc2ccccc2)CC1`, the inhibition was 13% (inactive).

`O=C(Nc1ccccc1Cl)c1ccc2nsnc2c1`: the inhibition is 5.72% (inactive).

Turning to `O=C1c2cccc3cccc(c23)C(=O)N1c1ccc(N2C(=O)c3cccc4cccc(c34)C2=O)cc1`, the inhibition was 9.96% (inactive).

With `CC(C)(C)NCC[C@@H](O)c1cc(C(F)(F)F)nc2c(C(F)(F)F)cccc12`, the inhibition was 48.9% (active).

For `COc1cc(OC)c(OC)cc1/C=N/Nc1ncnc2c1[nH]c1ccc(C)cc12`, the inhibition is 5.82% (inactive).

With `Cc1ccc(C2C3=C(Nc4[nH]n(-c5ccccc5)c(=O)c42)c2ccccc2C3=O)cc1` (centres undefined), the inhibition was 10.2% (inactive).

Take `COc1cc(C2C(C(=O)c3ccc(C)o3)=C(O)C(=O)N2Cc2cccnc2)ccc1O` (centres undefined): the inhibition was -0.43% (inactive).

With `Cc1[nH]nc2c1C(c1ccc(OCC(=O)N3CCCC3)cc1)C(C#N)=C(N)O2` (centres undefined), the inhibition was 10.8% (inactive).

As for `Cc1sc2nc(C(C)C)nc(SCC(=O)NCc3ccccc3)c2c1C`, the inhibition was 4.54% (inactive).

For the compound `COc1ccccc1NC(=O)c1sc(NC(=O)c2cccc(C)c2)c(C#N)c1C`, the inhibition was 11.9% (inactive).

For the compound `COC(=O)C1=C(C)NC2=C(C(=O)c3ccccc32)C1c1ccc(-c2ccc(C(=O)O)cc2)o1` (centres undefined), the inhibition is 42.5% (active).

On to `COC(=O)C(C)NC(=O)COc1ccc2ccccc2c1` (centres undefined), for which the inhibition is 8.28% (inactive).

Take `CC(C)OCCCNc1ncnc2c1[nH]c1ccc(F)cc12`: the inhibition is 46.2% (active).

For the compound `COc1ccc2[nH]c3cc4c(=O)c5cc(OC)ccc5[nH]c4cc3c(=O)c2c1`, the inhibition is 49.6% (active).

On to `CCN(CC)CCCN1C(=O)C(O)=C(C(=O)c2ccc(C)o2)C1c1ccccc1F` (centres undefined), for which the inhibition is 13.9% (inactive).

`CC1CCN(c2nc3c(c(=O)[nH]2)CCN(Cc2ccc(C(F)(F)F)cc2)C3)CC1`: the inhibition is 6.96% (inactive).

As for `Cc1ccc(C(=O)C2=C(O)C(=O)N(Cc3ccccc3)C2c2ccncc2)o1` (centres undefined), the inhibition is 17.6% (inactive).
